Only some compounds are listed: those with a hit (about 3% of all), similar ones and a draw of the others.
PMP22 txn prim: PMP22 gene transcription modulation | S16 Pmp22-F2sN Schwann cells, FLuc/NLuc coincidence luminescence, 24 h | Potency, µM (top dose mostly 57.5 µM), without a hit: at the top dose activity change, negative = inhibition, actives largely listed as inhibitors | hit rate 2% among 43,000 | AID 1508649; active = clear falling dose curves in both reporters; inconclusive = both reporters move, but less clearly or upward; inactive = either reporter flat; the % is the NLuc reporter signal; also: potency is read from the fitted curve at half-maximal effect; % is scaled to controls: 0 for no effect and ±100 for the full control effect
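Schwann cells carrying the coincidence reporter were exposed to library compounds for 24 h at 37C, then lysed and read for FLuc and, after quenching, NLuc luminescence on a CCD imager.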
OvCa metastasis: inhibitors of ovarian cancer cell adhesion and invasion in omental model; hit rate 0.1% among 46,000; SKOV3ip1-GFP adhesion/invasion on 3D omental model, fluorescence; Potency, µM (highest dose often 45.8 µM), for inactives: top-dose activity change, negative = inhibition, usual class: inhibitors;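 also: potency is read from the fitted curve at half-maximal effect; plate controls were DMSO wells for no effect and tomatine positive control wells for full effect; nearly all actives have a fitted effect of over 65% in size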
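Primary human omental fibroblast/mesothelial 3D culture pre-formed 48 h. SKOV3ip1-GFP cells added with compounds (0.36-46 umol/L), incubated 2 h RT/16 h 37 C, fixed; GFP cells quantified at 488/509 nm.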
pS6 MEF inh: inhibitors of mTORC1 signaling in Tsc2-/- p53-/- MEF cells; Potency, µM (doses to about 38.3 µM), for the others: top-dose activity change, negative = inhibition, actives largely listed as inhibitors; hit rate 0.78% among 44,000; AID 493208; Tsc2-/- p53-/- MEF, phospho-rpS6 immunofluorescence/PI, 24 h;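 also: potency is read from the fitted curve at half-maximal effect; plate controls were DMSO for no effect and rapamycin for full effect; nearly all actives have a fitted effect of over 50% in size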
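Cell-based qHTS: Tsc2-/- p53-/- MEF, 24 h cpd, 37 °C; fix/perm, anti-phospho-S6 Alexa-488 + PI; Acumen 488 nm scan; pS6/PI ratio, % positive cells; rapamycin 7.5 nM = inhibition ref; PI count = viability.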
p53null 39C tox: selectivity test: cytotoxicity in p53 null cells, nonpermissive temperature | H1299 p53-null (neo) cells, 39C, ATPlite viability, 24 h | Potency, µM (titrated, usually from 46.1 µM), for the others: top-dose activity, negative = cell killing, usual class: cytotoxic | hit rate 0.97% among 55,000 | AID 904;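 also: potency is read from the fitted curve at half-maximal effect; 0% = DMSO only and -100% = full killing by 100 µM tamoxifen; nearly all actives have a fitted effect of over 50% in size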
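Following overnight plating at 37C (600 cells/well), H1299-neo or H1299-p53A138V cells are dosed up to 46 uM. Incubation lasts 24 hr at 39C before ATP detection.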
p53null 32C kill: selectivity test: cytotoxicity in p53 null cells, permissive temperature | H1299-neo p53 null cells, ATP luminescence, 24 h, 32C | Potency, µM (titrated, usually from 46.1 µM), inactives show at the highest dose activity change, negative = cytotoxicity, actives largely listed as cytotoxic | hit rate 0.62% among 55,000 | AID 903;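 also: potency is read from the fitted curve at half-maximal effect; 0% = DMSO only and -100% = full killing by 100 µM tamoxifen; nearly all actives have a fitted effect of over 55% in size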
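We seeded p53-null H1299-neo cells, incubated them overnight at 37C, and added compounds across a range up to 46 uM. After 24 hours at 32C, ATP reagent was applied for 20 min at room temperature and luminescence recorded.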
S16 viability: cytotoxicity in S16 Pmp22-F2sN Schwann cells. AID 1508642. hit rate 0.48% among 43,000. Potency, µM (top dose mostly 57.5 µM), for inactives: at the top dose activity change, negative = cytotoxicity, usual class: cytotoxic. S16 Pmp22-F2sN Schwann cells viability, CellTiter-Glo, 24 h; also: potency is read from the fitted curve at half-maximal effect; % is scaled to controls: 0 for no effect and ±100 for the full control effect; nearly all actives have a fitted effect of over 65% in size
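S16 Pmp22-F2sN Schwann cells (500-1,000/well) in phenol-red-free DMEM with 10% FBS received 23 nL compound by pin tool for 24 h at 37 °C. Viability was then read as CellTiter-Glo luminescence after 15 min at room temperature.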
NLuc sat counter: NanoLuc enzyme inhibition artifact for PMP22 screen | shares compounds with PMP22 txn prim | Secreted NLuc enzyme (filtered S16 cell medium), Nano-Glo luminescence | Potency, µM (titrated, usually from 57.5 µM), for the others: at the highest dose activity change, negative = inhibition, usual class: inhibitors | hit rate 4% among 690; also: potency is read from the fitted curve at half-maximal effect; % is scaled to controls: 0 for no effect and ±100 for the full control effect
NLuc Km ctr: inhibits NanoLuc under Km conditions, PMP22 counter-screen; shares compounds with PMP22 txn prim; secreted NLuc enzyme, coelenterazine luminescence, Km conditions; Potency, µM (highest dose often 57.5 µM), inactives show at the top dose activity change, negative = inhibition, usual class: inhibitors; hit rate 5% among 690; also: potency is read from the fitted curve at half-maximal effect; % is scaled to controls: 0 for no effect and ±100 for the full control effect
FLuc counter: firefly luciferase enzyme inhibition artifact for PMP22 screen; shares compounds with PMP22 txn prim; purified P. pyralis FLuc, luminescence, 10 min; Potency, µM (titrated, usually from 57.5 µM), inactives show at the highest dose activity, negative = inhibition, actives largely listed as inhibitors; 690 tested, under 10 active; AID 1508640; also: % of control where 0% means no effect
Target sequence (P08659 whole entry, looked up): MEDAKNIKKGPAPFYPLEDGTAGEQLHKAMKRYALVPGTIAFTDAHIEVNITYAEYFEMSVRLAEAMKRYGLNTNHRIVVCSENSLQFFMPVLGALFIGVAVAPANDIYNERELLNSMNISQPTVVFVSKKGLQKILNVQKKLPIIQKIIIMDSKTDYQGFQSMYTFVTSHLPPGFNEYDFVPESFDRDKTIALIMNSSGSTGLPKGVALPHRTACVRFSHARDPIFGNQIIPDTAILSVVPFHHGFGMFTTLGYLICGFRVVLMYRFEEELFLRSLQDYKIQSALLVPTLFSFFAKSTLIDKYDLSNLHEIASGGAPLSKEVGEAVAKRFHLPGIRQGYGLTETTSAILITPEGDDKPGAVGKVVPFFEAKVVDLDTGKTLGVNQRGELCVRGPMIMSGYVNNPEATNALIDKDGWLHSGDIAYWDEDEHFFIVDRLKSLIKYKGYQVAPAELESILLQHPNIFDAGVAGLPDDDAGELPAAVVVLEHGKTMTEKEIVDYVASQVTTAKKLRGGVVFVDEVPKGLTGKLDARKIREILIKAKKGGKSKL
S16 viab conf: S16 Schwann cell cytotoxicity, confirmatory. shares compounds with PMP22 txn prim. Potency, µM (top dose mostly 57.5 µM), for inactives: top-dose activity change, negative = viability loss, most hits filed as cytotoxic. S16 Schwann cells viability, CellTiter-Glo ATP luminescence, 24 h. AID 1508641. hit rate 7% among 690; also: potency is read from the fitted curve at half-maximal effect; % is scaled to controls: 0 for no effect and ±100 for the full control effect
PMP22 txn conf: PMP22 transcription modulation, confirmatory; shares compounds with PMP22 txn prim; S16 Schwann cells Pmp22-F2sN, dual luciferase, 24 h; Potency, µM (doses to about 57.5 µM), for the others: top-dose activity change, negative = inhibition, most hits filed as inhibitors; hit rate 22% among 690; active = clear falling dose curves in both reporters; inconclusive = both reporters move, but less clearly or upward; inactive = either reporter flat; the % is the FLuc reporter signal; also: potency is read from the fitted curve at half-maximal effect
PMP22 HiBiT cnf: confirmation of modulators of rat PMP22 protein expression; AID 1508647; shares compounds with PMP22 txn prim; Potency, µM (titrated, usually from 27.9 µM), for the others: at the highest dose activity change, negative = inhibition, hits mostly inhibitors; S16 Schwann cells Pmp22-HiBiT, luminescence, 48 h; 95 tested, under 10 active
* marks the source's active call; other numbers are inactive results; i = inactive; ? = inconclusive; nt = no result shown. Unless noted, calls follow the shape of the dose curve; as a rule, active = well fitted curve in the direction sought with a large enough effect; inconclusive = small, poorly fitted or top-dose-only effect, or another doubt; inactive = no such curve, though single readings can be large; an effect the other way counts as inactive or inconclusive.

SMILES | PMP22 txn prim | OvCa metastasis | pS6 MEF inh | p53null 39C tox | p53null 32C kill | S16 viability | NLuc sat counter | NLuc Km ctr | FLuc counter | S16 viab conf | PMP22 txn conf | PMP22 HiBiT cnf
CCc1ccc(N2C(=O)CSC23C(=O)N(Cc2cccc(OC)c2)c2ccccc23)cc1 (centres undefined) | 12.6µM* | -23.1% | -5.9% | 5.2% | 0.1% | ? | -7.3% | 5.6% | -6.2% | -13.2% | -46.8% | nt
O=C(Nc1cccc(Br)c1)c1cccc(S(=O)(=O)N2CCCCCC2)c1 | nt | -0.9% | nt | nt | nt | nt | nt | nt | nt | nt | nt | nt
CCCNC(=O)[C@H]1O[C@H]1C(=O)N[C@H](C(=O)N1CCC[C@@H]1C(=O)OC)C(C)CC (some centres undefined) | nt | -12.0% | nt | nt | nt | nt | nt | nt | nt | nt | nt | nt
Cc1cccc(CSc2ncc(Cl)c(C(=O)Nc3nc4ccc(F)cc4s3)n2)c1 | ? | i | 4.2% | -7.7% | -8.9% | -12.4% | nt | nt | nt | nt | nt | nt
Cc1ccc(S(=O)(=O)c2nc(-c3ccc(F)cc3)oc2SCC(N)=O)cc1 | nt | nt | nt | 4.0% | 3.4% | nt | nt | nt | nt | nt | nt | nt
Cc1ccc(NC(=O)CSc2nc(-c3ccco3)cc(C(F)(F)F)n2)cc1 | 2.15µM* | -3.5% | ? | -9.4% | 5.2% | -8.4% | -7.3% | -1.0% | 6.9% | -12.0% | -12.7% | nt
CCOc1ccc(C(=O)N2CCc3cc(OC)c(OC)cc3C2COc2ccc3c(C)cc(=O)oc3c2)cc1OCC (centres undefined) | 13.4µM* | -1.9% | -1.8% | -0.5% | 12.2% | -2.5% | -6.6% | 4.9% | 4.5% | 1.1% | -33.8% | nt
CC(=O)N1CCc2c(sc3c2c(=O)n(-c2ccc(C)cc2)c(=O)n3CC(=O)Nc2ccccc2)C1 | -32.5% | -13.8% | -10.6% | -8.5% | -14.1% | -4.0% | nt | nt | nt | nt | nt | nt
CN(C)CCNC(=O)c1ccc(Cn2c(=O)c3cccn3c3cccnc32)cc1 | 10.6µM* | i | ? | -8.6% | 8.3% | -6.2% | -4.8% | ? | 6.4% | 30.9% | -31.0% | nt
COC(=O)c1ccccc1NC(=O)CSc1c2c(nc3ccc(Cl)cc13)CCCC2 | 17.8µM* | 5.0% | -0.1% | -7.1% | 22.4% | 16.8% | -14.7% | 4.0% | 6.3% | ? | ? | nt

Compound activity deposited in PubChem BioAssay by National Center for Advancing Translational Sciences (NCATS).
